# Data taken from PubChem BioAssay AID1053180 (Broad Institute, 2014).
# Values joined by “and” are separate entries in the source; they are usually repeats but may differ in a detail not shown here. Identical values can stand only once. Out of some 9,600 compounds screened, about 20 (0.2%) were called active.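 Rule for the calls: active = highest normalized replicate activity of 15 or more, or at least half the replicates reach 15 or more; inactive = neither condition met.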 Shown is part of a subset that was picked to be rich in actives. The source holds several records for some structures; these can differ, active in one and inactive in another.
# Test: activators of Pax4 gene expression, primary screen, RT-PCR, mouse alpha TC1 cells, single point (AID 1053180);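 note: Pax4 Ct normalized to GAPDH with activation seen as lower delta delta Ct; plate controls were plate neutral control wells for no effect and Pax4 plasmid positive control for full effect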
# Conditions: Pax4 mRNA qPCR, 6 days, at 10 µM, stronger effect = higher value, 100% = Pax4 plasmid added at qPCR
row,SMILES,activation
1,CNC[C@H]1Oc2cc(C#Cc3ccccc3OC)ccc2S(=O)(=O)N([C@H](C)CO)C[C@@H]1C,0.402% (inactive)
2,Fc1cccc(CN2C[C@@H]3N[C@H](C2)C3c2ccc(/C=C/c3ccccc3)cc2)c1 (some centres undefined),3.54% (inactive) and 8.86% (active)
3,Fc1ccccc1-c1ccc(C2[C@@H]3CN(Cc4ccccn4)C[C@H]2N3)cc1 (some centres undefined),0.412% (inactive) and 0.0165% (inactive)
4,O=C(Nc1ccc(F)cc1)N1C[C@@H]2N[C@H](C1)C2c1ccc(/C=C/c2ccccc2)cc1 (some centres undefined),1.76% (inactive)
5,CCCN(C)C[C@H]1OCCCC[C@@H](C)Oc2ccc(NC(=O)CCCN(C)C)cc2C(=O)N([C@H](C)CO)C[C@@H]1C,0.002% (inactive)
6,COc1cccc(-c2ccc3c(c2)O[C@H](CN(C)Cc2cccnc2)[C@H](C)CN([C@@H](C)CO)S3(=O)=O)c1,0.057% (inactive)
7,N#Cc1cccc(-c2ccc(C3[C@@H]4CN(C(=O)Nc5ccc(C(F)(F)F)cc5)C[C@H]3N4)cc2)c1 (some centres undefined),8.39% (active) and 0.03% (inactive)
8,Cc1noc(C)c1S(=O)(=O)N(C)C[C@H]1Oc2ccc(NC(=O)c3ccncc3)cc2CC(=O)N([C@H](C)CO)C[C@H]1C,-0.009% (inactive)
9,COc1ccc2c3c(n(C)c2c1)[C@@H](CO)N(CC1CC1)CC31CN(C(=O)c2ccc3c(c2)OCO3)C1,8.42% (active)
10,COc1ccccc1-c1ccc(C2[C@@H]3CN(Cc4cccc(F)c4)C[C@H]2N3)cc1 (some centres undefined),0.062% (inactive)
11,COc1ccccc1NC(=O)N1C[C@@H]2N[C@H](C1)C2c1ccc(-c2cccc(C#N)c2)cc1 (some centres undefined),0.02% (inactive) and 0.24% (inactive)
12,Cc1cccc(-c2ccc(C3[C@@H]4CN(Cc5cccc(F)c5)C[C@H]3N4)cc2)c1 (some centres undefined),50.5% (active) and 0.557% (inactive)
13,CO[C@@H](CN(C)C(=O)c1ccc2c(c1)OCO2)[C@@H](C)CN([C@H](C)CO)S(=O)(=O)c1ccc(Cl)cc1,0.019% (inactive)
14,CCC(=O)N1CC2(C1)CN(C(=O)c1cnccn1)[C@@H](CO)c1c2c2ccc(OC)cc2n1C,0.0005% (inactive)
15,N#Cc1cccc(-c2ccc(C3[C@@H]4CNC[C@H]3N4)cc2)c1 (some centres undefined),0.0045% (inactive)
16,CO[C@@H]1CC[C@@H]2CCOc3c(C#N)cccc3C(=O)N(C)CCCC(=O)N(C)C[C@H]1O2,0% (inactive)
17,C[C@H]1CN([C@@H](C)CO)C(=O)c2cc(NS(=O)(=O)c3ccc(F)cc3)ccc2O[C@H]1CN(C)C(=O)Nc1ccccc1,0.002% (inactive)
18,O=C(C[C@@H]1C[C@@H]2c3cc(NS(=O)(=O)c4ccc(F)cc4)ccc3O[C@@H]2[C@@H](CO)O1)N1CCc2ccccc2C1,0.011% (inactive)
19,C[C@@H]1CCCCO[C@@H](CN(C)S(=O)(=O)c2ccc(F)cc2)[C@H](C)CN([C@@H](C)CO)C(=O)c2cc(N(C)C)ccc2O1,0.002% (inactive)
20,COc1ccc2c3c(n(C)c2c1)[C@H](CO)N(S(=O)(=O)c1ccc(C)cc1)CC31CCN(C)CC1,0.052% (inactive)

row,SMILES,activation
1,C[C@@H](NC(=O)C[C@H]1CC[C@@H]2[C@@H](COc3ccc(NC(=O)C4CCOCC4)cc3C(=O)N2C)O1)c1ccccc1,0.0015% (inactive)
2,CN(C)C(=O)C[C@H]1C[C@@H]2c3cc(NC(=O)Nc4ccc(F)cc4)ccc3O[C@@H]2[C@@H](CO)O1,0.013% (inactive)
3,N#C[C@@H]1[C@@H](c2ccccc2-c2cccc(F)c2)[C@H](CO)N1C(=O)C1CC1,0.0185% (inactive)
4,COc1ccc(-c2ccc(C3[C@@H]4CN(S(=O)(=O)c5ccccc5C)C[C@H]3N4)cc2)cc1 (some centres undefined),0.369% (inactive) and 0.0145% (inactive)
5,CO[C@H]1CC[C@H]2CCOc3c(C#N)cccc3C(=O)N(C)C[C@H](OC)[C@H](C)C(=O)N(C)C[C@@H]1O2,-0.0005% (inactive)
6,N#Cc1cccc(-c2ccc(C3[C@@H]4CN(Cc5ccccc5)C[C@H]3N4)cc2)c1 (some centres undefined),2.74% (inactive) and 0.113% (inactive)
7,COc1cc(CN2C[C@@H]3N[C@H](C2)C3c2ccc(-c3ccc(C#N)cc3)cc2)cc(OC)c1 (some centres undefined),3.96% (inactive) and 9.29% (active)
8,O=C1CNC[C@@H]2[C@H](c3ccc(-c4ccccc4F)cc3)[C@@H](CO)N12,0% (inactive)
9,C[C@H](CO)N1C[C@H](C)[C@@H](CN(C)Cc2ccc(Oc3ccccc3)cc2)Oc2c(NC(=O)CCC(F)(F)F)cccc2C1=O,0.039% (inactive)
10,CN(C)C(=O)c1cccc(-c2ccc(C3[C@@H]4CN(Cc5cocn5)C[C@H]3N4)cc2)c1 (some centres undefined),0.001% (inactive)
11,CN(C)C(=O)c1cccc(-c2ccc(C3[C@@H]4CN(Cc5ccccc5F)C[C@H]3N4)cc2)c1 (some centres undefined),1.26% (inactive) and 21.9% (active)
12,O=C(c1ccccc1)N1CC(=O)N2[C@H](CO)[C@H](c3ccc(-c4ccccc4)cc3)[C@@H]2C1,0.0005% (inactive)
13,C/C=C/c1ccc([C@@H]2[C@@H](CO)N3C(=O)CN(Cc4ccc(F)cc4)C[C@@H]23)cc1,0.0005% (inactive)
14,CCS(=O)(=O)N1Cc2cc(C(=O)NCCOC)nc(-c3cccc(-c4ccncc4)c3)c2[C@H]1CCO,0% (inactive)
15,O=C(NC1CCCC1)[C@@H]1[C@@H](CO)[C@@H]2Cn3c(ccc(C4=CCCCC4)c3=O)[C@H]1N2CC1CC1,0% (inactive)
16,O=C(Cc1ccccc1)N1CC[C@@H]2[C@@H](CO)Nc3ccc(C#Cc4cccc(F)c4)cc3[C@@H]21,0.0035% (inactive)
17,Cc1noc(C)c1S(=O)(=O)N(C)C[C@H]1Oc2c(NS(=O)(=O)c3cn(C)cn3)cccc2C(=O)N([C@@H](C)CO)C[C@@H]1C,-0.005% (inactive)
18,O=C(C[C@@H]1CC[C@H]2[C@@H](COC[C@@H](O)CN2C(=O)Cc2ccccc2)O1)NC1Cc2ccccc2C1,0.021% (inactive)
19,O=C(C[C@H]1CC[C@@H]2[C@H](COC[C@@H](O)CN2S(=O)(=O)c2cccc(Cl)c2)O1)N1CCOCC1,0% (inactive)
20,CO[C@H]1CC[C@@H]2CCOc3ccc(C#N)cc3C(=O)N(C)[C@H](C)C(=O)N(C)C[C@@H]1O2,0.001% (inactive)

row,SMILES,activation
1,CC(C)[C@@H]1CCc2cnnn2COC[C@H](Cc2ccccc2)NC1=O,-0.0175% (inactive)
2,COCC(=O)N1C[C@@H](C)[C@@H](OC)CN(C)C(=O)c2ccc(NC(=O)Nc3cccc(F)c3)cc2OC[C@H]1C,-0.0005% (inactive)
3,COc1cccc(C#Cc2ccc([C@H]3[C@H](CO)N4C(=O)CN(C(=O)Cc5cccnc5)C[C@@H]34)cc2)c1,0% (inactive)
4,N#Cc1ccc(-c2ccc([C@@H]3[C@@H]4CN(Cc5cocn5)C[C@H]3N4)cc2)cc1,0.128% (inactive)
5,COc1ccc2c3c([nH]c2c1)[C@H](CO)N(S(=O)(=O)c1cn(C)cn1)CC31CCN(CC2CCCCC2)CC1,0.0045% (inactive)
6,COCC(=O)N1CCC2(CC1)CN(Cc1ccccc1Cl)[C@H](CO)c1[nH]c3cc(OC)ccc3c12,0.0015% (inactive)
7,Cc1ccccc1-c1ccc(C2[C@@H]3CN(Cc4ccc5c(c4)OCO5)C[C@H]2N3)cc1 (some centres undefined),0.039% (inactive) and 0.046% (inactive)
8,CO[C@H](CN(C)Cc1cc(F)ccc1F)[C@@H](C)CN(C(=O)Nc1ccc(C(F)(F)F)cc1)[C@H](C)CO,0.0245% (inactive)
9,COCC(=O)N1[C@@H](C#N)[C@@H](c2ccccc2C2=CCCC2)[C@@H]1CO,0.01% (inactive)
10,CO[C@H](CN(C)Cc1ccc2c(c1)OCO2)[C@H](C)CN(C(=O)Nc1ccc(F)cc1)[C@H](C)CO,0.0005% (inactive)
11,COc1ccc(C[C@@H]2CCn3cc(nn3)COC[C@H](C)NC2=O)cc1,0.0005% (inactive)
12,C[C@H]1CN([C@@H](C)CO)C(=O)c2ccccc2-c2ccccc2CO[C@H]1CN(C)Cc1ccc2c(c1)OCCN2C,0.073% (inactive)
13,CN1C(=O)c2cc(NC(=O)C3CCOCC3)ccc2OC[C@@H]2O[C@H](CC(=O)NCCc3ccncc3)CC[C@H]21,0.0015% (inactive)
14,COc1cccc(-c2cccc(-c3nc(C(=O)Nc4ccc(-c5ccccc5)cc4)cc4c3[C@@H](CCO)N(S(=O)C(C)(C)C)C4)c2)c1 (some centres undefined),42.4% (active)
15,CCN1CC(=O)N2[C@@H](CO)[C@H](c3ccc(Br)cc3)[C@@H]2C1,0% (inactive)
16,C[C@@H]1CN([C@H](C)CO)C(=O)Cc2cc(NC(=O)C3CCCCC3)ccc2O[C@H]1CN(C)Cc1ccc(Cl)c(Cl)c1,0.389% (inactive)
17,CO[C@H]1CN(C)C(=O)c2cc(NC(=O)C3CCOCC3)ccc2OC[C@H](C)NC[C@@H]1C,0.0005% (inactive)
18,Fc1ccc(-c2ccc(C3[C@@H]4CN(Cc5ccccc5)C[C@H]3N4)cc2)cc1 (some centres undefined),1.66% (inactive) and 0.0585% (inactive)
19,COc1ccc(C(=O)N2C[C@H]3[C@@H](c4ccccc42)[C@@H](CO)N3C(=O)Cc2ccccn2)cc1,0% (inactive)
